Screens as filed in PubChem BioAssay.
DT40 TDP1 CPT = growth inhibition of DT40 Tdp1-/-;hTDP1 cells with camptothecin (screen for TDP1 inhibitors); actives 12% (n = 420,000); chicken DT40 Tdp1-/-;hTDP1 cells + 20 nM CPT, ATP luminescence, 48 h; Potency, µM (titrated, usually from 46.2 µM), for inactives: at the top dose activity change, negative = growth inhibition, actives largely listed as inhibitors; AID 686979; also: potency is read from the fitted curve at half-maximal effect; nearly all actives have a fitted effect of over 55% in size
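Cell growth measured by CellTiter-Glo luminescence after a minimum 48 h, 37 C compound exposure with 20 nM CPT in Tdp1-knockout DT40 cells stably expressing hTDP1, seeded 400/well; qHTS titration format.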
HT1080NT lethal = kills 2HG-producing HT-1080-NT fibrosarcoma cells; HT-1080-NT fibrosarcoma viability, CellTiter-Glo ATP luminescence, 48 h; Potency, µM (doses to about 46.1 µM), for inactives: at the highest dose activity, negative = less viability, most hits filed as cytotoxic; actives 1.6% (n = 360,000); AID 686970;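 also: NT is the 2HG producing partner of a matched IDH1 knockdown line; potency is read from the fitted curve at half-maximal effect; 0% = DMSO-treated cells and -100% = media-only wells without cells; nearly all actives have a fitted effect of over 55% in size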
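Toxicity toward the 2HG-producing NT line was scored as %Activity, normalised to DMSO and no-cell wells, from CellTiter-Glo luminescence after 48 hours' treatment.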
HT1080 IDH1KD tx = kills HT-1080 cells with IDH1 knockdown | HT-1080 IDH1 knockdown viability, ATP luminescence, 48 h | Potency, µM (series often up to 46.1 µM), for inactives: at the top dose activity, negative = toxicity, hits mostly cytotoxic | actives 2% (n = 360,000) | AID 686971;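 also: potency is read from the fitted curve at half-maximal effect; 0% = DMSO wells and -100% = cell-free medium wells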
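Viability of IDH1-knockdown HT-1080 fibrosarcoma cells was assessed by CellTiter-Glo after 48 h at 37 °C with titrated compound; concentration-effect curves were classified by fit quality and response size.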
TDP1 cell noCPT = qHTS for Inhibitors of human tyrosyl-DNA phosphodiesterase 1 (TDP1): qHTS in cells in absence of CPT. DT40 Tdp1-/- hTDP1 cells, no CPT, ATP luminescence, 48 h. Potency, µM (series often up to 46.2 µM), inactives show at the top dose activity change, negative = growth inhibition, most hits filed as inhibitors. actives 15% (n = 420,000); also: potency is read from the fitted curve at half-maximal effect; nearly all actives have a fitted effect of over 55% in size
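A cellular qHTS used chicken DT40 cells lacking endogenous Tdp1 but carrying stably transfected human TDP1. Compounds were applied without camptothecin, and cell growth kinetics were judged by ATP-dependent luminescence after ≥48 hr.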
IL-1B inflam inh = blocks inflammasome-driven IL-1 beta release. THP-1 LPS/ATP IL-1B secretion, AlphaLISA, 16 h; active compounds read low. activity change, % at 57.5 µM. actives 4.7% (n = 360,000). AID 743279; in the data active = activity change below about -50%; inconclusive = mostly about -30% to -49%
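Secreted IL-1B measured by AlphaLISA bead assay after 16 h compound exposure of THP-1 cells; compounds (final up to 57.5 uM) added 1 h before LPS (250 ng/mL) and ATP (1.25 mM) stimulation; lower signal means less secretion.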
* = called active by the depositor; i = inactive; ? = inconclusive; · = no result given. Sampled rows, rich in hits. Any-hit rate of the full collection: about 19%. Unless noted, calls follow the shape of the dose curve; as a rule, active = well fitted curve in the direction sought with a large enough effect; inconclusive = small, poorly fitted or top-dose-only effect, or another doubt; inactive = no such curve, though single readings can be large; an effect the other way counts as inactive or inconclusive. Unless noted, % is scaled to controls: 0 for no effect and ±100 for the full control effect.

SMILES	DT40 TDP1 CPT	HT1080NT lethal	HT1080 IDH1KD tx	TDP1 cell noCPT	IL-1B inflam inh
Cc1cccc(OCC(=O)NNC(=O)C2CCCCC2C(=O)O)c1 (configuration not stated)	-23.0%	11.0%	8.5%	-22.5%	11.0
CCOCCCn1c(=N)c(C(=O)NCc2cccnc2)cc2c(=O)n3cc(C)ccc3nc21	2.3%	·	·	-15.1%	·
COc1ccc2c(c1)O/C(=C\c1sccc1C)C2=O	?	15.4%	13.0%	18.4µM*	i
O=C1C(NS(=O)(=O)c2ccc(Cl)cc2)=C(N2CCCCC2)C(=O)c2ccccc21	25.9µM*	?	?	18.4µM*	?
COc1cccc(CNC(=O)C(=O)NCC(c2cccs2)S(=O)(=O)c2cccs2)c1 (configuration not stated)	?	·	·	20.6µM*	·
CCOc1ccc(-c2cc(NC(=O)c3ccc(C)cc3)c(C(=O)OC)s2)cc1	-13.1%	·	·	-18.4%	·
COc1cc2c(cc1OC)CN(C(=O)/C=C/c1ccc(F)cc1)CC2	?	-1.5%	-1.6%	?	-13.2
O=C(CCC1N=C2c3ccccc3N=C(SCc3ccc(F)cc3)N2C1=O)N1CCN(c2ccccc2)CC1 (configuration not stated)	?	·	·	25.9µM*	·
CC1CN(C(=O)c2ccn(C)n2)CC(C)O1 (configuration not stated)	2.6%	0.2%	5.0%	-3.4%	3.3
COc1ccc(-c2ncc(CN3CCC(CO)(Cc4cccc(OC)c4)CC3)cn2)cc1	?	-23.7%	?	?	2.9
CC(NC(=S)Nc1c(Br)cccc1OC(F)F)C(C)(C)C (configuration not stated)	?	5.9%	0.8%	?	-1.4
O=C(N/N=C/c1ccc(-c2ccc(Cl)c(C(=O)O)c2)o1)c1cc2c(ccc3ccccc32)o1	23.5%	-15.2%	-24.0%	21.7%	2.2
Cn1c(=O)oc2cc(S(=O)(=O)N3CCC(C(=O)N4CCN(c5ccccc5F)CC4)CC3)ccc21	?	·	·	18.4µM*	·
CSC1=NC2(CCN(C(=O)NC3CCCCC3)CC2)N=C1c1ccc(C)c(C)c1	-9.0%	·	·	-2.6%	·
COc1ccc(OC)c(NC(=O)Cn2nc(C)c3ccccc3c2=O)c1	-4.8%	9.5%	1.0%	-14.3%	0.0
COc1cc2c(C#N)c(N3CCCCC3)nc(N)c2c(N)n1	9.2µM*	?	?	13µM*	?
CCOC(=O)Cc1csc(SCC(=O)Nc2cccc(C#N)c2)n1	-6.8%	-6.5%	2.0%	-28.2%	21.4
O=[N+]([O-])c1ccc(Nc2nc(NCCN3CCOCC3)nc(Nc3ccc(Cl)cc3)n2)cc1	14.1µM*	·	·	10µM*	·
CCOc1ccc(NCC(=O)c2ccc(C)cc2)cc1	?	-20.0%	-29.3%	?	-80.8*
O=[N+]([O-])c1ccc(CSc2ccc(S(=O)(=O)N3CCCCCC3)cn2)cc1	23.1µM*	-14.3%	-17.4%	16.4µM*	-8.5
Cc1cc(C)n(-c2nc(C)c(C)c(=O)n2CC(=O)Nc2ccc([N+](=O)[O-])cc2)n1	?	·	·	20.6µM*	·
CCCCN1C(=O)c2[nH]nc(-c3ccccc3O)c2C1c1ccc(OCc2ccccc2)cc1 (configuration not stated)	18.4µM*	·	·	?	·
Cc1cccc(Cn2c(SCc3ccc(C(=O)NCCc4ccccc4)cc3)nc3ccncc32)c1	?	·	·	13µM*	·
O=C(N/N=C/c1ccc2c(c1)OCO2)c1sc2cc(Cl)ccc2c1Cl	5.8µM*	-6.7%	-3.5%	5.17µM*	21.4
O=C(Cc1ccc(NC2=NC3CS(=O)(=O)CC3S2)cc1)NCc1ccccc1 (configuration not stated)	-5.6%	12.3%	-8.6%	8.1%	5.5
SMILES	DT40 TDP1 CPT	HT1080NT lethal	HT1080 IDH1KD tx	TDP1 cell noCPT	IL-1B inflam inh
NC(c1csc(NC(=O)Nc2ccccc2Cl)n1)C1CCCCC1 (configuration not stated)	23.1µM*	?	?	16.4µM*	0.0
O=C(/C=C/c1ccc2c(c1)OCO2)NCCS(=O)(=O)N1CCN(c2ccccc2)CC1	-29.4%	?	7.31µM*	?	-15.0
CN(CCCn1cnc2c(OCc3ccccc3)ncnc21)Cc1ccco1	-22.2%	-1.9%	5.6%	-14.0%	-15.3
COc1ccccc1CNc1ncnc2c1c(-c1ccccc1)cn2-c1cccc(C)c1	?	·	·	-101.6%	·
CC1=CC(C)(C)N(S(=O)(=O)c2ccc(C)cc2)c2ccc(C)cc21	5.8µM*	3.16µM*	6.31µM*	18.4µM*	-3.5
COc1cccc(C(=O)NNC2=C(C(=O)C(F)(F)F)CCC2)c1	2.06µM*	?	11.6µM*	1.46µM*	122.3
CC(=O)Nc1ccc(NC(=O)CSc2nc3ccccc3nc2N2CCC(C)CC2)cc1	5.1%	-18.8%	-17.0%	?	17.6
Cc1noc(C)c1COc1ccccc1C(=O)N1CCN(S(=O)(=O)c2ccccc2F)CC1	?	-7.3%	-8.7%	-15.5%	3.2
Cc1ccc(CNc2ncnc3c2c(-c2ccccc2)cn3-c2cccc(Cl)c2)cc1	?	·	·	18.4µM*	·
Cc1ccccc1OCc1nc2ccccc2c(=O)n1/N=C/c1cn[nH]c1-c1ccccc1	?	?	?	20.6µM*	-52.7*
Cc1cccc(N/N=C(\C(N)=O)C2=NC(C)(C)Cc3ccccc32)c1	?	?	?	25.9µM*	-13.6
CCN(CCN(C)C)C(=O)C1CCN(S(=O)(=O)c2c(C)noc2/C=C/c2ccccc2F)CC1	2.91µM*	-2.3%	0.0%	4.61µM*	-11.1
Cc1c(NC(=O)CSc2nnc(-c3ccccc3F)o2)c(=O)n(-c2ccccc2)n1C	-4.7%	-0.9%	-0.1%	0.6%	3.5
Cc1sc(NC(=O)C2c3ccccc3Oc3ccccc32)c(C(=O)OC(C)C)c1C	18.4µM*	·	·	?	·
Brc1ccc(-c2nc3ccccn3c2Nc2ccc3c(c2)OCCO3)o1	25.9µM*	·	·	?	·
CC(CNC(=O)c1cc2cc(S(=O)(=O)N3CCCCC3)ccc2n1C)c1ccccc1 (configuration not stated)	3.26µM*	·	·	11.6µM*	·
c1ccc(Cc2cc[n+](Cc3ccccn3)cc2)cc1	20.6µM*	-1.7%	-21.4%	9.2µM*	60.3
